A selection: hits, their analogues and other compounds. The true share with any hit is near 3.4%.
FBW7 act: human FBW7 E3 ligase activation, primary screen. Q969H0. AlphaScreen FBW7–phospho-cyclin E peptide binding, activator screen. normalized activity (activation), % at 26.1 µM. 0.13% of 650,000 active. AID 1259310; in the data active = normalized activity above about 1.9%;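 also: purified mutant Fbw7 with reduced substrate affinity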
MITF primary: blocks human microphthalmia-associated transcription factor | O75030 | AlphaScreen MITF homodimerization, bead proximity signal | inhibition, % at 2.6 µM | 0.91% of 650,000 active; in the data active = inhibition above about 50%
Target sequence (O75030 whole entry, looked up): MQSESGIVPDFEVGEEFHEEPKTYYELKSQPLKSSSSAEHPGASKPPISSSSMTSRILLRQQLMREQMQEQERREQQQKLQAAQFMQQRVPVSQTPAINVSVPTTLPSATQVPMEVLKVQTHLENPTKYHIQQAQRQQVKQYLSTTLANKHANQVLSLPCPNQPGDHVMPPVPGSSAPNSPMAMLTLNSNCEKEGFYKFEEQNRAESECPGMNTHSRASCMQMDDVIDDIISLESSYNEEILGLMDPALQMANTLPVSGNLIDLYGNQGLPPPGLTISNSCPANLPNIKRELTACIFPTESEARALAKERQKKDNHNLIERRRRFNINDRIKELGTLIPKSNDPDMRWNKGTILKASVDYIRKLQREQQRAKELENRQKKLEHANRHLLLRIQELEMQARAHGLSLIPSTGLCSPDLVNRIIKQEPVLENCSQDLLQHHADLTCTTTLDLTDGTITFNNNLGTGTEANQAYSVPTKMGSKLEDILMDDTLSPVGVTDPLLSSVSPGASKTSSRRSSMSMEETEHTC
TEAD-YAP inh: TEAD-YAP interaction inhibition; inhibition, % at 9.12 µM; HEK-TIYL cells, TEAD-Gal4/YAP UAS-luciferase luminescence; 1.4% of 640,000 active; in the data active = inhibition above about 32%
GPR151 activ: activators of human GPR151; Q8TDV0; PathHunter beta-arrestin GPR151 cells, luminescence; activation, % at 11.2 µM; 1% of 650,000 active; AID 1508602; in the data active = activation above about 4.9%
GPR151 conf act: confirmation of human GPR151 activators; GPR151 PathHunter beta-arrestin cells, luminescence, 90 min; % of EA-reagent control over plate median; activation, % at 11.2 µM; AID 1508609; shares compounds with GPR151 activ; 6,700 tested, under 10 active;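 active = mean percent activation across replicates above the confirmation screen cutoff of 4.91%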
GPR119 counter: GPR119 activation, counter-screen for GPR151 activators | shares compounds with GPR151 activ | GPR119 PathHunter beta-arrestin cells, luminescence, 90 min; 0 = compound-well median, 100 = enzyme-acceptor control | activation, % at 11.2 µM | 0.3% of 6,700 active | AID 1508611;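 active = mean percent activation in the counterscreen above 29.09%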;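 also: counterscreen on off-target GPR119 to flag nonselective hits from the GPR151 activator screen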
Hits are given with their value; n = inactive; x = no result shown; ! = repeats disagree.

SMILES | FBW7 act | MITF primary | TEAD-YAP inh | GPR151 activ | GPR151 conf act | GPR119 counter
CCOc1ccc(C)cc1S(=O)(=O)NCC(c1cccn1C)N1CCCC1 (stereo not given) | n | n | n | 5.2 | n | n
Cc1cc(NCCOc2ccccc2)nc(Nc2ccccc2)n1 | n | n | n | n | x | x
CC(=O)c1cccc(NC(=S)Nc2ccc(C)cc2[N+](=O)[O-])c1 | n | n | n | n | x | x
C=CCn1c(COc2cccc(C)c2C)n[nH]c1=S | n | n | n | 5.0 | n | n
CC(C)(C)OC(=O)N[C@H]1CCC[C@@H](NC(=O)c2cccc(-n3cc(NC(=O)Cc4ccccc4)cn3)c2)C1 | n | n | n | 5.4 | n | n
COc1ccc(CN2CCN(Cc3ccc(OC)c(OC)c3)CC2)cc1OC | n | n | n | n | x | x
CC(C)=CCC[C@@H](C)C1CC[C@@]2(C)C3=C(CC[C@]12C)[C@@]1(C)CCC(O)C(C)(C)[C@@H]1CC3 (stereo not given in full) | n | n | n | 7.7! | n | n
CSCCC(NC(=O)c1ccc(Cl)c([N+](=O)[O-])c1)C(=O)Nc1ccc(F)cc1F (stereo not given) | n | n | n | n | x | x
CCOc1ccc(S(=O)(=O)NC2CC2)cc1 | n | n | n | n | x | x
COc1ccc(C2(CC(=O)N3CC[C@@H](O)C3)CC(=O)N(CCC(C)C)C2=O)cc1 (stereo not given in full) | n | n | n | 6.7 | n | n
CCc1ccc(Oc2nc3c(C)cccn3c(=O)c2/C=C(\C#N)C(=O)NCCCOC)cc1 | n | n | n | n | x | x
CC1(Cc2ccccc2)C(=O)Nc2ccccc21 (stereo not given) | n | n | n | n | x | x
COc1ccccc1N1C(=O)/C(=C2/C(=O)N(C(C)=O)c3ccccc32)SC1=S | n | n | n | 6.5 | n | n
CCc1n[nH]c(=S)n1/N=C/c1ccc(F)cc1 | n | n | n | n | x | x
COc1ccc(NC(=O)c2cc3ccc(OC)cc3oc2=Nc2ccc(C(=O)O)cc2)c(OC)c1 | n | n | n | 11 | n | n
COc1cccc(C(=O)Nc2ccc(O)c(C(=O)O)c2)c1 | n | n | n | n | x | x
NC(=O)Nc1ccc(C(=O)OCC(=O)NCc2ccccc2)cc1 | n | n | n | n | x | x
Cc1nnn(C23CC4CC(CC(C(=O)NCCc5ccccc5)(C4)C2)C3)n1 | n | n | n | n | x | x
O=C(Cc1csc(N2CCOCC2)n1)NNC(=S)Nc1ccc(Cl)cc1Cl | n | n | n | n | x | x
Cc1ccc(-c2csc(N3CCN(CC(=O)Nc4ccc([N+](=O)[O-])cc4)CC3)n2)cc1 | n | n | n | 7.0 | n | n
CCC(C(=O)NCCCN1CCOCC1)n1ncn2c(cc3occc32)c1=O (stereo not given) | n | n | n | 9.9 | n | n
Cc1ccc(Cl)cc1NC(=O)N[C@H]1C[C@H]2C(=O)N[C@@H](CCCCN)C(=O)N2C1 | n | n | n | n | x | x
O=CC12c3ccccc3C(c3ccccc31)C1C(=O)N(c3ccccc3)C(=O)C12 (stereo not given) | n | n | n | n | x | x
NC(=O)/C(=C/c1cccc([N+](=O)[O-])c1)NC(=O)c1ccco1 | n | n | n | 6.8 | n | n
COc1ccc(S(=O)(=O)NCc2nnc(SC)n2-c2ccccc2C)cc1 | n | n | n | n | x | x
SMILES | FBW7 act | MITF primary | TEAD-YAP inh | GPR151 activ | GPR151 conf act | GPR119 counter
Cc1cc(OCC(=O)NCC(C)CN(C)C)ccc1Cl (stereo not given) | n | n | n | 5.8 | n | n
COc1ccc(S(=O)(=O)Nc2ccccc2SC)cc1Cl | n | n | n | 5.2 | n | n
COc1cc2ccccc2cc1C(=O)Nc1ccc(Cl)cc1 | n | n | n | n | x | x
Cc1cc(C(=O)N2CCCCCC2)n(-c2ccccc2)n1 | n | n | n | n | x | x
CN(CC(=O)Nc1ccc(C(N)=O)cc1)CC(=O)Nc1ccccc1Cl | n | n | n | n | x | x
c1ccc(CNc2cc(Nc3ccncc3)ncn2)cc1 | n | n | n | 5.4 | n | n
CCOc1cc(CN2CCCC2)ccc1OC | n | n | n | n | x | x
Cc1cc(=O)oc2cc(OCC(=O)c3ccc4c(c3)OCCO4)ccc12 | n | n | n | n | x | x
Cc1cc(NC(=O)c2ccccc2Cl)ccc1-c1cc2ccccc2oc1=O | n | n | n | n | x | x
COc1ccc(C(=O)NNC(=O)C(=O)N2CCCC2)cc1OC | n | n | n | 5.6 | n | n
CC(C)Cc1nnc(-c2cc3ccccc3n2CC(=O)N2CCc3ccccc32)o1 | n | n | n | 5.0 | n | n
COc1cc(C)c(C)cc1S(=O)(=O)NC1CCCCC1C (stereo not given) | n | n | n | 8.8 | n | n
CCCOc1ccc(NC(=O)CC2C(=O)N(c3ccc(Cl)cc3)C(=S)N2Cc2cccnc2)cc1 (stereo not given) | n | n | n | n | x | x
CCCCC(C(=O)OC)N1C(=O)c2cc(Cl)c(Cl)cc2C1=O (stereo not given) | n | n | n | 7.6 | n | n
CCOC(=O)N1CCN(C(=O)C2CCCN(c3nn4c(=O)cc(C)nc4s3)C2)CC1 (stereo not given) | n | n | n | 5.6 | n | n
C=CCNC(=O)COc1c(C)cc(Br)cc1C | n | n | n | 12 | n | n
CCCCOc1ccc(C(=O)N/C(=C/c2ccc([N+](=O)[O-])cc2)C(N)=O)cc1 | n | n | n | n | x | x
Cc1ccc(CN2CCN(C(=O)C3CCC3)CC2)cc1 | n | n | n | 5.0 | n | n
c1ccc(-n2cnc3c(Nc4ccc(N5CCOCC5)cc4)nc(Nc4ccc5ncccc5c4)nc32)cc1 | n | n | n | n | x | x
CC(C)OC(=O)CCC/C=C\C[C@@H]1[C@@H](/C=C/[C@@H](O)CCc2ccccc2)[C@H](O)C[C@@H]1O | x | n | x | 5.4 | n | n
COc1ccccc1C(=O)N/N=C(\C)CC(=O)Nc1ccccc1Br | n | n | n | 7.6 | n | n
CCCCCC(=O)N/N=C/c1cccc(OC)c1 | n | n | n | 5.2 | n | n
COc1cc(NC(=O)CS(=O)(=O)c2ccc(C)cc2)cc(OC)c1OC | n | n | n | 6.0 | n | n
O=C(Nc1ccc2c(c1)Cc1ccccc1-2)c1cc(Cl)ccc1Cl | n | n | n | n | x | x
O=C(O)C1C(C(=O)Nc2ccccc2)C2C=CC1C21CC1 (stereo not given) | n | n | n | 7.5 | n | n
CC(=O)C/C(C)=N\Nc1ccccc1[N+](=O)[O-] | n | n | n | n | x | x
CC(=O)N1CCc2c(sc(NC(=O)Cc3ccccc3)c2C(N)=O)C1 | n | n | n | 5.3 | n | n
O=[N+]([O-])c1ccc(/C=N/NC2=Nc3cccc4cccc2c34)cc1 | n | n | n | 6.3 | n | n
CC(=O)Nc1cccc(-c2csc(Nc3ccccc3Cl)n2)c1 | n | n | n | 5.0 | n | n
Cc1nnc(SCC(=O)O)n1/N=C/c1cc(Br)ccc1O | n | n | n | n | x | x

Compound activity: PubChem BioAssay, The Scripps Research Institute Molecular Screening Center
